This passage reports viability results from PubChem BioAssay.

Structures are written as SMILES. Inconclusive results are not listed. The source made the active and inactive calls.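 The calls were made as follows, unless noted: active = cell viability at or below a set limit in both duplicate runs, the limit being the all-compound median minus 4 SD (cut at about 23% in these data, passing the limit was not always enough); inconclusive = no clear call, values can overlap the other calls; inactive = the rest.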

One experiment in a line: growth suppression of beta-catenin knockout HCT116, pilot screen, human colon tumor cells (AID 823).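 Also: 0% = wells killed by 20 µM Hyamine and 100% = untreated DMSO cell wells.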 To be noted: CellTiter-Glo, 60 h, at 10 µM, stronger effect = lower value. (In general: Cellular ATP, detected with luciferase, serves as a proxy for viable cell number.)
With `Cc1cccc(NC(=O)c2cccnc2)c1`, the viability is 97.2% (inactive).
Turning to `O=C(CCCOc1ccccc1)Nc1ccc2c(c1)OCCO2`, the viability was 102% (inactive).
Still for that read-out and setting: the same measure for `C=CCn1c(C(C)NC(=O)COC)nc2ccccc21` (stereo not given): 98.7% (inactive).
Same read-out and setting: as for `CCCC(=O)N1CCN(c2ccc(C(=O)c3ccc(OC)c(Br)c3)cc2F)CC1`, the figure is 96.8% (inactive).
The same measure, in the same setting: the same measure for `CC(C)Cc1cc(C(=O)Nc2ccc(F)cc2F)no1`: 100% (inactive); for `CN1CCN(CCNC(=O)c2cc3c(=O)n(C)c4ccccc4c3n2C)CC1`: 82.3% (inactive).
As to `Cn1nc(-c2ccc(Cl)cc2)c2cc(C(=O)NCCCN3CCCC3)sc21`, the viability was 2.27% (active).
For the molecule `CCOC(=O)c1c(C)oc2cc(Br)c(OC(C)C(=O)OCC)cc12` (stereo not given), the viability is 85.4% (inactive).
On the same count and under the same terms, as for `O=C(C1CC1)N1CCc2cc(Br)cc(S(=O)(=O)NCc3ccc4c(c3)OCO4)c21`, the figure is 87.1% (inactive).
On the same count and under the same terms, the same measure for `COc1ccc(OC)c(NC2c3ccccc3C(=O)N2Cc2ccc3c(c2)OCO3)c1` (stereo not given): 98% (inactive).
Same read-out and setting: as for `CC1CCN(S(=O)(=O)c2ccc3c(c2)oc(=O)n3CC(=O)NCc2ccc3c(c2)OCO3)CC1`, the figure is 81.4% (inactive); as for `COc1cccc(-n2nnc3c(=O)n(Cc4cccc(C)c4)cnc32)c1`, 104% (inactive); as for `CCc1cc2c(NCC3CCCO3)ncnc2s1` (stereo not given), 102% (inactive).
On to `Cc1ccc(-n2nc3ccc(N)cc3n2)cc1`, for which the viability is 80% (inactive).
Same read-out and setting: the same measure for `COc1ccc(N2C(=O)C3CCCN3C2c2ccc(Cl)cc2)cc1` (stereo not given): 101% (inactive); for `CCOC(=O)c1ccc(NCn2c(=O)oc3ccccc32)cc1`: 88.5% (inactive).
Same read-out and setting: as for `Cc1cccc(-n2ncc3c(N4CCC(C)CC4)ncnc32)c1`, the figure is 81.4% (inactive); as for `CCOC(=O)c1ccc(N2C(=O)C3ON(c4ccccc4)C(c4ccco4)C3C2=O)cc1` (stereo not given), 102% (inactive).
On the same count and under the same terms, the same measure for `O=C(C1COc2ccccc2O1)N1CCn2c(nc3ccccc32)C1` (stereo not given): 106% (inactive).
Regarding `CN(CC(=O)N1CC=C(c2ccccc2)CC1)S(=O)(=O)c1ccc2c(c1)c(=O)n(C)c(=O)n2C`, the viability is 94.1% (inactive).
With `CSC1=NCCN1C(=O)COc1ccccc1`, the viability is 97.8% (inactive).
Turning to `CC(C)NC(=O)c1ccc(CS(=O)(=O)c2ccc(Br)cc2)o1`, the viability is 87.1% (inactive).
As to `Cc1ccc(-n2ncc3c(=O)[nH]c(SCC(=O)N4CCCC4)nc32)cc1C`, the viability is 105% (inactive).
With `O=c1[nH]c(NC2CCCCC2)nnc1Cc1ccccc1`, the viability is 102% (inactive).
The same measure, in the same setting: the same measure for `COc1ccc(N2CCN(Cc3nc4c(c(=O)[nH]c(=O)n4C)n3Cc3cccc(Cl)c3)CC2)cc1`: 91.6% (inactive); for `Cc1nc2scc(-c3cccs3)c2c(=O)o1`: 95.8% (inactive); for `CCC1Oc2nc(SC)nnc2-c2ccccc2N1C(=O)c1ccccc1` (stereo not given): 70.6% (inactive).
`O=C(CSc1nc2ccccc2c(=O)n1-c1ccccc1)N1CCN(CCO)CC1`: the viability is 99.5% (inactive).
`O=c1oc(-c2cccnc2)nc2ccccc12`: the viability was 107% (inactive).
The same measure, in the same setting: the same measure for `CN(C)CCNC(=O)c1cc2c(=O)n(C)c3ccccc3c2n1C`: 52.9% (inactive).
Still for that read-out and setting: the same measure for `CNC(=O)c1c(NC(=O)c2ccc(S(=O)(=O)N3CCOCC3)cc2)sc2c1CCC2`: 95.9% (inactive); for `O=C1c2ccccc2CCC1C(O)c1ccccn1` (stereo not given): 95.5% (inactive); for `CCCCCSc1nc2c(c(=O)[nH]c(=O)n2C)n1CC`: 88% (inactive).
On the same count and under the same terms, as for `COC(=O)c1cc(NC(=O)c2nccnc2C(=O)O)cc(C(=O)OC)c1`, the figure is 90.4% (inactive); as for `O=C(CC1Sc2ccccc2NC1=O)Nc1cccc(C(=O)O)c1` (stereo not given), 101% (inactive).
As to `Cc1cccc(NC(=O)COc2ccc(Br)cc2C)n1`, the viability was 92.9% (inactive).
Take `COc1cc(C(=O)Nc2ccc(N(C)C)cc2)cc(OC)c1OC`: the viability is 82.2% (inactive).
The same measure, in the same setting: the same measure for `CC1Cc2nc(SCC(=O)NCc3ccco3)n(-c3ccccc3)c(=O)c2S1` (stereo not given): 103% (inactive).
The same measure, in the same setting: the same measure for `O=C(Nc1cccc(Br)c1)c1cc2ccccc2o1`: 65.5% (inactive); for `CCOCCCNC(=O)C(NC(=O)CNC(C)=O)c1ccc(Cl)cc1` (stereo not given): 102% (inactive).

A further experiment in a line: growth suppression of PTEN-deleted HCT116, pilot screen, cell-based, HCT116 clonal line, CellTiter-Glo (AID 824;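 active = viability at or below 27.92% in each of two runs, the all-compound median minus 4 SD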;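 also: 0% = 20 µM Hyamine control and 100% = vehicle cell control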). To be noted: 60 h, at 10 µM, stronger effect = lower value.
`Cc1cccc(NC(=O)c2cccnc2)c1`: the viability was 96.5% (inactive).
The same measure, in the same setting: the same measure for `O=C(CCCOc1ccccc1)Nc1ccc2c(c1)OCCO2`: 102% (inactive); for `C=CCn1c(C(C)NC(=O)COC)nc2ccccc21` (stereo not given): 96.2% (inactive).
Same read-out and setting: as for `CCCC(=O)N1CCN(c2ccc(C(=O)c3ccc(OC)c(Br)c3)cc2F)CC1`, the figure is 93.7% (inactive).
Still for that read-out and setting: as for `CC(C)Cc1cc(C(=O)Nc2ccc(F)cc2F)no1`, the figure is 98.6% (inactive).
Consider `CN1CCN(CCNC(=O)c2cc3c(=O)n(C)c4ccccc4c3n2C)CC1`, for which the viability was 81.3% (inactive).
Still for that read-out and setting: the same measure for `Cn1nc(-c2ccc(Cl)cc2)c2cc(C(=O)NCCCN3CCCC3)sc21`: 1.95% (active); for `CCOC(=O)c1c(C)oc2cc(Br)c(OC(C)C(=O)OCC)cc12` (stereo not given): 92% (inactive).
As to `O=C(C1CC1)N1CCc2cc(Br)cc(S(=O)(=O)NCc3ccc4c(c3)OCO4)c21`, the viability was 86.1% (inactive).
On the same count and under the same terms, as for `COc1ccc(OC)c(NC2c3ccccc3C(=O)N2Cc2ccc3c(c2)OCO3)c1` (stereo not given), the figure is 90% (inactive); as for `CC1CCN(S(=O)(=O)c2ccc3c(c2)oc(=O)n3CC(=O)NCc2ccc3c(c2)OCO3)CC1`, 76.7% (inactive); as for `COc1cccc(-n2nnc3c(=O)n(Cc4cccc(C)c4)cnc32)c1`, 89.7% (inactive).
The same measure, in the same setting: as for `CCc1cc2c(NCC3CCCO3)ncnc2s1` (stereo not given), the figure is 95.6% (inactive); as for `Cc1ccc(-n2nc3ccc(N)cc3n2)cc1`, 78.5% (inactive).
Take `COc1ccc(N2C(=O)C3CCCN3C2c2ccc(Cl)cc2)cc1` (stereo not given): the viability is 95.5% (inactive).
The same measure, in the same setting: the same measure for `CCOC(=O)c1ccc(NCn2c(=O)oc3ccccc32)cc1`: 87.6% (inactive); for `Cc1cccc(-n2ncc3c(N4CCC(C)CC4)ncnc32)c1`: 82.9% (inactive).
The same measure, in the same setting: the same measure for `CCOC(=O)c1ccc(N2C(=O)C3ON(c4ccccc4)C(c4ccco4)C3C2=O)cc1` (stereo not given): 93.4% (inactive); for `O=C(C1COc2ccccc2O1)N1CCn2c(nc3ccccc32)C1` (stereo not given): 92% (inactive); for `CN(CC(=O)N1CC=C(c2ccccc2)CC1)S(=O)(=O)c1ccc2c(c1)c(=O)n(C)c(=O)n2C`: 80.3% (inactive).
With `CSC1=NCCN1C(=O)COc1ccccc1`, the viability was 104% (inactive).
On the same count and under the same terms, as for `CC(C)NC(=O)c1ccc(CS(=O)(=O)c2ccc(Br)cc2)o1`, the figure is 95.1% (inactive); as for `Cc1ccc(-n2ncc3c(=O)[nH]c(SCC(=O)N4CCCC4)nc32)cc1C`, 91.8% (inactive); as for `O=c1[nH]c(NC2CCCCC2)nnc1Cc1ccccc1`, 97.6% (inactive).
Still for that read-out and setting: as for `COc1ccc(N2CCN(Cc3nc4c(c(=O)[nH]c(=O)n4C)n3Cc3cccc(Cl)c3)CC2)cc1`, the figure is 77% (inactive).
Still for that read-out and setting: the same measure for `Cc1nc2scc(-c3cccs3)c2c(=O)o1`: 98.7% (inactive).
For `CCC1Oc2nc(SC)nnc2-c2ccccc2N1C(=O)c1ccccc1` (stereo not given), the viability is 58.1% (inactive).
The same measure, in the same setting: the same measure for `O=C(CSc1nc2ccccc2c(=O)n1-c1ccccc1)N1CCN(CCO)CC1`: 98.6% (inactive); for `O=c1oc(-c2cccnc2)nc2ccccc12`: 96.1% (inactive).
The same measure, in the same setting: the same measure for `CN(C)CCNC(=O)c1cc2c(=O)n(C)c3ccccc3c2n1C`: 54.4% (inactive); for `CNC(=O)c1c(NC(=O)c2ccc(S(=O)(=O)N3CCOCC3)cc2)sc2c1CCC2`: 91.8% (inactive); for `O=C1c2ccccc2CCC1C(O)c1ccccn1` (stereo not given): 99.2% (inactive).
Still for that read-out and setting: the same measure for `CCCCCSc1nc2c(c(=O)[nH]c(=O)n2C)n1CC`: 88% (inactive); for `COC(=O)c1cc(NC(=O)c2nccnc2C(=O)O)cc(C(=O)OC)c1`: 98% (inactive); for `O=C(CC1Sc2ccccc2NC1=O)Nc1cccc(C(=O)O)c1` (stereo not given): 87% (inactive).
Turning to `Cc1cccc(NC(=O)COc2ccc(Br)cc2C)n1`, the viability was 90.5% (inactive).
The same measure, in the same setting: as for `COc1cc(C(=O)Nc2ccc(N(C)C)cc2)cc(OC)c1OC`, the figure is 82.9% (inactive); as for `CC1Cc2nc(SCC(=O)NCc3ccco3)n(-c3ccccc3)c(=O)c2S1` (stereo not given), 99% (inactive); as for `O=C(Nc1cccc(Br)c1)c1cc2ccccc2o1`, 64.3% (inactive).
On the same count and under the same terms, the same measure for `CCOCCCNC(=O)C(NC(=O)CNC(C)=O)c1ccc(Cl)cc1` (stereo not given): 101% (inactive).

Usually viability stands for a read-out of living cells in per cent, often relative to untreated cells.
